Measurements as given in PubChem BioAssay.
Calls of active or inactive are those of the source.

Columns and labels:
[1] = E. coli DRC41 culture turbidity changes, primary screen, E. coli filamentation inducer project, strain DRC41, OD650, 48 h (AID 1152);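 note: E. coli MC1000 strain DRC41 lacking acrAB efflux pump and sulA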; details: E. coli DRC41 (acrAB sulA), higher = more signal, called active from +8 up or from −8 down
[2] = small-molecule binders of probe aLefty1, primary screen, biochemical, small-molecule microarray, 635/667 nm fluorescence (AID 1153); details: higher = more signal;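 note: score merges spot fluorescence with signal-to-noise ratio from the scanned slide images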
[3] = PSAC antagonists in infected red cells, primary screen, cell-based, P. falciparum Indochina, OD700, 1 h (AID 1154); details: P. falciparum Indochina infected RBC osmotic lysis, higher = more signal, called active from +8 up or from −8 down
[4] = PSAC antagonists in infected red cells, primary screen, cell-based, P. falciparum Indochina, OD700, 2 h (AID 1155);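 note: lysis reports solute entry through the parasite surface anion channel PSAC; channel blockers reduce lysis of infected cells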; details: P. falciparum Indochina infected erythrocytes, osmotic lysis OD700; higher = more signal, called active from +8 up or from −8 down
[5] = osmotic lysis modulators in infected erythrocytes, primary screen, PSAC antagonist project, cell-based, P. falciparum Indochina, OD700, 3 h (AID 1156); details: higher = more signal, called active from +8 up or from −8 down
[6] = PSAC antagonists in infected red cells, primary screen, cell-based, P. falciparum Indochina, OD700, 18 h (AID 1157); details: P. falciparum Indochina infected erythrocytes, osmotic lysis OD700, 18 h; higher = more signal, called active from +8 up or from −8 down
[7] = modulators of S6 phosphorylation in cells, primary screen, cell-based, A549, cytoblot, luminescence, serum-stimulated (AID 1158); details: A549 phospho-S6 cytoblot, 5 h, higher = more signal;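 note: serum-stimulated A549 lung adenocarcinoma cells; signal is phosphorylated S6 detected by cytoblot immunostaining with HRP secondary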
[8] = molecular target: NADPH oxidase 2 (Homo sapiens) (UniProt P04839); test: NOX2-dependent H2O2 signal modulators, primary screen, NOX inhibitor project, cell-based, HEK293-NOX2, PMA-stimulated, Amplex Red fluorescence (AID 1159); details: 45 min, higher = more signal, called active from +8 up or from −8 down; note: test concentration not given here
[9] = molecular target: NADPH oxidase 4 (Homo sapiens) (UniProt Q9NPH5); test: NOX4-dependent H2O2 signal modulators, primary screen, NOX inhibitor project, cell-based, HEK293-NOX4, tetracycline-induced, Amplex Red fluorescence (AID 1160); details: 45 min, higher = more signal, called active from +8 up or from −8 down
[10] = molecular target: NADPH oxidase 5 (Homo sapiens) (UniProt Q96PH1); test: NOX5-dependent H2O2 signal modulators, primary screen, NOX inhibitor project, cell-based, HEK293-NOX5, Amplex Red fluorescence (AID 1161); details: HEK293-NOX5, ionomycin, 45 min, higher = more signal
[11] = A549 cell viability effects, profiling panel, calcein-AM fluorescence, 48 h, basal (AID 1162); details: higher = more signal; note: test concentration not given here
[12] = adipocyte viability effects, profiling panel, cell-based, 3T3-L1 adipocytes, calcein-AM fluorescence, 48 h, basal (AID 1163); details: 3T3-L1 adipocytes viability, higher = more signal; note: test concentration not given here
[13] = HepG2 cell viability effects, profiling panel, calcein-AM fluorescence, 48 h, basal (AID 1164); details: higher = more signal; note: test concentration not given here
[14] = MM1S cell viability effects, profiling panel, calcein-AM fluorescence, 48 h, basal (AID 1165); details: higher = more signal;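 note: viability of MM1S multiple myeloma cells under basal unstimulated conditions; test concentration not given here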
[15] = basal RPMI8226 viability, no added stimulus, profiling panel, cell-based, calcein-AM fluorescence, 48 h, PK04 Diversity Set (AID 1166); details: RPMI8226 myeloma viability, higher = more signal;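 note: cells grown under basal conditions without added stimulus; test concentration not given here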
[16] = basal HepG2 mitochondrial membrane potential changes, profiling panel, cell-based, JC-1 fluorescence, 24 h, 100 nL compound (AID 1167); details: higher = more signal; note: test concentration not given here
[17] = basal 3T3-L1 adipocyte mitochondrial potential changes, profiling panel, cell-based, JC-1 fluorescence, 3T3-L1 adipocytes, 24 h, 100 nL compound (AID 1168); details: JC-1 mitochondrial fluorescence, higher = more signal, called active from +8 up or from −8 down; note: test concentration not given here
[18] = basal RPMI8226 mitochondrial membrane potential changes, profiling panel, cell-based, JC-1 fluorescence, 24 h, 100 nL compound (AID 1169); details: RPMI8226 myeloma, JC-1 mitochondrial potential fluorescence, higher = more signal; note: test concentration not given here
[19] = basal MM1S mitochondrial membrane potential changes, profiling panel, cell-based, JC-1 fluorescence, 24 h, 100 nL compound (AID 1170); details: higher = more signal; note: test concentration not given here
[20] = A549 lung cancer cell viability effects, profiling panel, resazurin fluorescence, 24 h, PK04 Diversity Set (AID 1171); details: higher = more signal, called active from +8 up or from −8 down; note: test concentration not given here

Chain of NADPH oxidase 5 (Homo sapiens) (Q96PH1 whole entry, looked up): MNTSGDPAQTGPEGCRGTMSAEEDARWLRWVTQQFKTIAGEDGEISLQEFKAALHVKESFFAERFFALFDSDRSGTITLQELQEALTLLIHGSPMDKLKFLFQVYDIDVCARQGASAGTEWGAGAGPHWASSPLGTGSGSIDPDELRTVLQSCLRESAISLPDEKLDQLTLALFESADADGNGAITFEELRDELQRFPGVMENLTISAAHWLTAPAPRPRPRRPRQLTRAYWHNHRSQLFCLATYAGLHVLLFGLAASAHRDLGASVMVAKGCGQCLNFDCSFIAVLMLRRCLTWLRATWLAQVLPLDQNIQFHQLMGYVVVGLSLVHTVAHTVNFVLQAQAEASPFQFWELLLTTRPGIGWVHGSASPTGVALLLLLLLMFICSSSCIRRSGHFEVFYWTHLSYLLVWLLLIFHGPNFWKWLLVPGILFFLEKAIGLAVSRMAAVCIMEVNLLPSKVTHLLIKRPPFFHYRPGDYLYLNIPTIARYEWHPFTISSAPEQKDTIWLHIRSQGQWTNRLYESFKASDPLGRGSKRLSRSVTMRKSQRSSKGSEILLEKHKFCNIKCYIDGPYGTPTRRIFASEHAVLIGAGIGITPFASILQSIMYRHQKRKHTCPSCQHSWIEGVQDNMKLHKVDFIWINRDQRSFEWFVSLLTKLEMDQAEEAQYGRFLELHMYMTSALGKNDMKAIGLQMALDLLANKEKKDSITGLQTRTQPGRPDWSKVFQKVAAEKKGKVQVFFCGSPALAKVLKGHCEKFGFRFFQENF
Chain of NADPH oxidase 4 (Homo sapiens) (Q9NPH5 whole entry, looked up): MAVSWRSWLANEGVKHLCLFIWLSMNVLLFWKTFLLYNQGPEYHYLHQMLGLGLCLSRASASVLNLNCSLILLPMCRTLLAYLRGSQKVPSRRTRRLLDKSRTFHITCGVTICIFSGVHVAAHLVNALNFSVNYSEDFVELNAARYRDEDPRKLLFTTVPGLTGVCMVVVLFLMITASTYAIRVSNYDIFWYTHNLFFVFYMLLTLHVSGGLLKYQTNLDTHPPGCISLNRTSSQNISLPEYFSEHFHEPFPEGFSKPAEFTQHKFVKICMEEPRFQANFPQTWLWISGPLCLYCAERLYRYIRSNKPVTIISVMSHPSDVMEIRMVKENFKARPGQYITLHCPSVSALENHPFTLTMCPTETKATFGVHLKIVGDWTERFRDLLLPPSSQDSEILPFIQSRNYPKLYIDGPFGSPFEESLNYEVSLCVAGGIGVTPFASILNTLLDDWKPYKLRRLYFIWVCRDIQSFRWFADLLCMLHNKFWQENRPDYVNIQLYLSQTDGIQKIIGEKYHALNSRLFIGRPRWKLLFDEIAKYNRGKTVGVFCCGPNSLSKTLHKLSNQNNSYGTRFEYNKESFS
Chain of NADPH oxidase 2 (Homo sapiens) (P04839 whole entry, looked up): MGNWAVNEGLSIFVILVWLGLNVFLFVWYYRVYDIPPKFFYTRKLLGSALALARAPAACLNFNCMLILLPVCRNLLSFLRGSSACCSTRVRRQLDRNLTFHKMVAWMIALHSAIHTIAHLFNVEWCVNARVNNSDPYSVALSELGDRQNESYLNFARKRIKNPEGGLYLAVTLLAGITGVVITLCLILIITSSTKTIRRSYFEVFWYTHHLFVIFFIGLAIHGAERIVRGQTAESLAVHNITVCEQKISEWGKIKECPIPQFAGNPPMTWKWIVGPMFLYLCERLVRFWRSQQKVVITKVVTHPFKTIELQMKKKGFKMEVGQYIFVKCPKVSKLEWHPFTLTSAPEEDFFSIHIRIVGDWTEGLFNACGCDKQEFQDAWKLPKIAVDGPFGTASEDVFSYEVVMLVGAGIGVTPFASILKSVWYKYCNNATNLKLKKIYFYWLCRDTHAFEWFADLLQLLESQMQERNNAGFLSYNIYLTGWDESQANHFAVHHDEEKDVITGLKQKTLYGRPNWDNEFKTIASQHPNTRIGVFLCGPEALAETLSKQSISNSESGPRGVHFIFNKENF

| SMILES | z-score [1] | composite z-score [2] | z-score [3] | z-score [4] | z-score [5] | z-score [6] | z-score [7] | z-score [8] | z-score [9] | z-score [10] | z-score [11] | z-score [12] | z-score [13] | z-score [14] | z-score [15] | z-score [16] | z-score [17] | z-score [18] | z-score [19] | z-score [20] |
| --- | --- | --- | --- | --- | --- | --- | --- | --- | --- | --- | --- | --- | --- | --- | --- | --- | --- | --- | --- | --- |
| O=C1O[C@@H](c2ccccc2)[C@@H](c2ccccc2)N2[C@@H](c3ccc(O)cc3)[C@]3(C(=O)Nc4ccc(C#CC5=CCCCC5)cc43)[C@@H](C(=O)N3CCN(c4ncccn4)CC3)[C@H]12 | 1.29 (inactive) | 0.257 | 0.445 (inactive) | 0.35 (inactive) | -4.76 (inactive) | 0.614 (inactive) | 0.401 | 0.532 (inactive) | 0.278 (inactive) | 0.904 | -1.9 | 0.0112 | -1.25 | -1.2 | -2.78 | -0.703 | 0.701 (inactive) | -0.588 | -0.877 | 0.785 (inactive) |
| CC(C)N1CC=CC23O[C@@H]4C=CCOC(=O)[C@@H]4[C@H]2C(=O)N(C(C)CO)[C@@H]3C1=O (stereo not given in full) | -0.32 (inactive) | 0.233 | 0.287 (inactive) | 0.0397 (inactive) | 0.112 (inactive) | 0.111 (inactive) | 0.74 | 0.67 (inactive) | 0.266 (inactive) | 0.393 | -0.327 | -0.153 | -0.719 | 1.15 | -0.186 | -0.664 | -0.668 (inactive) | -0.166 | 0.462 | 0.226 (inactive) |
| COc1cc(CO)cc(I)c1O[C@H]1C=C(C(=O)NCCO)C[C@@H](N(CC2CCCCC2)C(=O)c2ccc(C(F)(F)F)cc2)[C@@H]1O | 1.76 (inactive) | -0.0547 | 1.05 (inactive) | 0.447 (inactive) | 1.69 (inactive) | 0.329 (inactive) | 0.597 | -0.363 (inactive) | 0.916 (inactive) | 0.686 | 0.608 | -0.535 | 1.42 | 0.639 | -0.189 | 0.214 | -0.0651 (inactive) | -1.09 | -0.337 | 0.126 (inactive) |
| C[C@H]1C2=C3C(CC[C@H]4C(OCc5ccc(F)cc5C(F)(F)F)OC[C@](C)([C@@H]34)N(C(=O)OC(C)(C)C)C2)C(CO)C1CO (stereo not given in full) | -2.8 (inactive) | 0.687 | 1.94 (inactive) | 0.368 (inactive) | 2.1 (inactive) | 0.864 (inactive) | 0.118 | -0.678 (inactive) | -2.59 (inactive) | -1.97 | -1.49 | -0.723 | -0.907 | -3.22 | -4.68 | -0.987 | -1.13 (inactive) | -0.522 | 0.0495 | -0.629 (inactive) |
